# VACV mCherry inh: vaccinia inhibition (mCherry reporter). Vaccinia virus mCherry reporter infection, fluorescence. Potency, µM (top dose mostly 36.5 µM), without a hit: top-dose activity change, negative = inhibition, actives largely listed as inhibitors. 0.63% of 310,000 active. AID 720579; calls by dose curve; tested in A549 cells; also: potency is read from the fitted curve at half-maximal effect; % is scaled to controls: 0 for no effect and ±100 for the full control effect; nearly all actives have a fitted effect of over 35% in size
# FMDV antiviral: blocks foot and mouth disease virus. FMDV antiviral cell-based qHTS. 1.2% of 410,000 active. AID 1159524. Potency, µM (doses to about 57.9 µM), for inactives: at the highest dose activity change, negative = inhibition, usual class: inhibitors; calls by dose curve; tested in HEK293T cells; also: read-out not given here; potency is read from the fitted curve at half-maximal effect; % is scaled to controls: 0 for no effect and ±100 for the full control effect; nearly all actives have a fitted effect of over 45% in size
# Vaccinia Venus: vaccinia inhibition (Venus reporter); Vaccinia virus Venus reporter expression, fluorescence; Potency, µM (doses to about 36.5 µM), without a hit: at the highest dose activity change, negative = inhibition, usual class: inhibitors; 0.46% of 330,000 active; AID 720580; calls by dose curve; tested in A549 cells; also: potency is read from the fitted curve at half-maximal effect; % is scaled to controls: 0 for no effect and ±100 for the full control effect; nearly all actives have a fitted effect of over 30% in size
# Marburg entry inh: blocks Marburg virus binding to or entry into cells; AID 540276; Marburg virus pseudotyped entry inhibition, cell reporter; Potency, µM (titrated, usually from 37.8 µM), inactives show at the highest dose activity change, negative = inhibition, actives largely listed as inhibitors; 1.8% of 300,000 active; calls by dose curve; tested in HEK293 cells; also: potency is read from the fitted curve at half-maximal effect; % is scaled to controls: 0 for no effect and ±100 for the full control effect
# Lassa entry inh: Lassa virus entry inhibition. 1.2% of 300,000 active. Lassa virus pseudotype entry inhibition, cell reporter. Potency, µM (series often up to 37.9 µM), inactives show at the top dose activity change, negative = inhibition, hits mostly inhibitors; calls by dose curve; tested in HEK293 cells; also: potency is read from the fitted curve at half-maximal effect; % is scaled to controls: 0 for no effect and ±100 for the full control effect; nearly all actives have a fitted effect of over 50% in size
# G2M arrest HeLa: causes HeLa cells to arrest in G2/M phase | Potency, µM, most hits filed as inhibitors | shares compounds with Marburg entry inh | 60% of 25 active | HeLa cell cycle G2/M arrest, Hoechst DNA content imaging
# WI-38 cytotox: WI-38 cytotoxicity of perinucleolar compartment inhibitors. WI-38 normal lung fibroblasts, ATPLite luminescence ATP viability, 24 h. 120 tested, under 10 active. Potency, µM (series often up to 46.1 µM), for inactives: at the top dose activity change, negative = cytotoxicity, usual class: inhibitors. shares compounds with Marburg entry inh. AID 2729
# PNC inh conf: confirmation of perinucleolar compartment assembly inhibitors. AID 2730. 50% of 120 active. PC3M PTB-GFP, PNC prevalence imaging, 16 h. shares compounds with Marburg entry inh. Potency, µM (titrated, usually from 46.1 µM), for inactives: at the top dose activity, negative = PNC inhibition, usual class: inhibitors
# PC3M casp3-7: counter-screen for PNC inhibitors: PC3M caspase 3/7 activation. shares compounds with Marburg entry inh. PC3M-GFP caspase 3/7 activation, luminescence, 24 h. activity change, positive = activation, % at 46.1 µM. 120 tested, under 10 active. AID 2731
# An asterisk follows results filed as active; i = inactive; ? = inconclusive; nt = not tested or not shown; [ ] = dose if it differs, or a comment. Rows were chosen to be rich in hits. Some 3.2% of all compounds tested hit in one or more screens of this group. Unless noted, calls follow the shape of the dose curve; as a rule, active = well fitted curve in the direction sought with a large enough effect; inconclusive = small, poorly fitted or top-dose-only effect, or another doubt; inactive = no such curve, though single readings can be large; an effect the other way counts as inactive or inconclusive.
SMILES,VACV mCherry inh,FMDV antiviral,Vaccinia Venus,Marburg entry inh,Lassa entry inh,WI-38 cytotox,PNC inh conf,PC3M casp3-7,others
Cc1ccc2nc(SCC(=O)N3CCOc4ccc(CN5C[C@@H](C)O[C@@H](C)C5)cc4C3)[nH]c2c1,-13%,-3%,-3%,nt,nt,nt,nt,nt,
O=C(COC(=O)CSc1ccc(Cl)cc1)Nc1ccc2[nH]c(=O)[nH]c2c1,-5%,-3%,-29%,1%[46.1 µM],6%[46.1 µM],nt,nt,nt,
c1c2c(cc3sc(N4CCOCC4)nc13)OCO2,-13%,-15%,-10%,?,?,nt,nt,nt,
Cc1ccc(C)c(N2CCN(C(=O)c3cccn4c(=O)c5sccc5nc34)CC2)c1,i,?,-18%,13µM*,?,nt,nt,nt,
COc1cc(/C=C2\SC(=S)N(CCC(=O)Nc3ccccc3)C2=O)cc(OC)c1OC,0%,-29%,-2%,?,-11%,nt,nt,nt,
COc1ccc(-n2c(SC(C)C(=O)Nc3ncc(Cl)cc3Cl)nc3ccccc32)cc1 (configuration not stated),?,-13%,-7%,?,0.25µM*,?,3.2µM*,4,
Cn1c(=O)c2[nH]c(CCCCCCCCc3nc4ccccc4[nH]3)nc2n(C)c1=O,?,13µM*,-27%,?,11µM*,nt,nt,nt,
O=C(N/N=C\c1ccc([N+](=O)[O-])s1)c1cncc(Br)c1,nt,?,nt,2.6µM*,2.9µM*,-26%,22µM*,?,
CCOC(=O)C(=Cc1ccc(-n2cncn2)cc1)C(=O)OCC,?,28µM*,?,?,11µM*,nt,nt,nt,
Cc1ccccc1C(=O)n1nc(-c2ccco2)nc1NCc1ccc(Cl)cc1,-13%,18%,-6%,5%[46.1 µM],?,nt,nt,nt,
O=C(N/N=C/c1cc(Cl)ccc1O)C(=O)Nc1ccccc1OC(F)(F)C(F)F,14µM*,-25%,?,?,?,-8%,?,6,
COc1cccc(/C=N/NC(=O)c2cc3c(OC)c(OC)ccc3[nH]2)c1OC,-7%,3%,-25%,?,?,-16%,?,-9,
Cc1c(C#N)c(N)nc2c3c(sc12)NC(=O)CC3c1ccc(F)cc1 (configuration not stated),-8%,-15%,-10%,?,15%,-12%,-10%,-6,
O=C(N/N=C/c1ccc([N+](=O)[O-])s1)C(O)c1ccccc1 (configuration not stated),nt,43%,nt,-11%,?,nt,nt,nt,
Cn1c2c(c(=O)n(C)c1=O)[C@@](NC(=O)C(C)(C)C)(C(F)(F)F)C(=O)N2,nt,nt,nt,-3%,nt,nt,nt,nt,
Cc1cc(C)c2[nH]c(O)c(N=NC(=S)NCC3CCCO3)c2c1 (configuration not stated),-21%,-6%,-15%,8%,0%,nt,nt,nt,
COC(=O)c1[nH]c2cc(C)ccc2c1NC(=O)CN1CCOCC1,-29%,9%,13%,?,25%[46.1 µM],nt,nt,nt,
CS(=O)(=O)Nc1cccc(-c2nccc(Nc3ccc(F)cc3)n2)c1,nt,-4%,nt,nt,nt,nt,nt,nt,
Cc1ccc(C(=O)[C@H]2[C@H](c3cccs3)NC(=O)N[C@]2(O)C(F)(F)F)cc1,nt,nt,nt,-26%,nt,nt,nt,nt,
COc1ccc(CCNc2oc(COc3ccccc3F)nc2C#N)cc1OC,i,0%,-26%,?,?,nt,nt,nt,
COc1cccc(OC)c1CN1CCCC(C(=O)c2ccccc2SC)C1 (configuration not stated),-8%,-14%,-9%,6.3µM*,?,nt,nt,nt,
C#CCn1c(S(=O)(=O)Cc2ccc(C)cc2)nc(-c2ccccc2)c1-c1ccccc1,-26%,-12%,-2%,4.6µM*,3.3µM*,3%,7.9µM*,-5,
O=C(CCCN1C(=O)/C(=C\c2ccccc2)SC1=S)Nc1ccc(O)cc1,?,-24%,28µM*,?,?,nt,nt,nt,
O=C(NNc1c(F)c(F)cc(F)c1F)c1ccco1,nt,-15%,nt,nt,nt,nt,nt,nt,
Cc1cc(C(=O)COc2ccccc2Cl)c(C)n1-c1ccc2c(c1)OCO2,-1%,29%,0%,16µM*,4.1µM*,-15%,7.9µM*,-15,
SMILES,VACV mCherry inh,FMDV antiviral,Vaccinia Venus,Marburg entry inh,Lassa entry inh,WI-38 cytotox,PNC inh conf,PC3M casp3-7,others
Cc1cc(C)c(S(=O)(=O)/N=C2/C=C(Sc3ncn[nH]3)C(=O)c3ccccc32)cc1C,?,?,6.3µM*,1.6µM*,13µM*,-7%,6.3µM*,-7,
C=CCOC(=O)N[C@@H](c1coc2ccccc2c1=O)[C@@H](C)C=CCC(=O)OC,nt,nt,nt,-3%[14.2 µM],nt,nt,nt,nt,
COc1cc(OC)c(/C=C2/C(=O)Nc3ccccc32)c(OC)c1,nt,nt,nt,0.89µM*,?,nt,nt,nt,G2M arrest HeLa=2*
COc1ccc(CCNc2ccc(C(CC(N)=O)NC(=O)Cc3ccc(Br)cc3)cc2[N+](=O)[O-])cc1 (configuration not stated),i,0%,-9%,nt,nt,nt,nt,nt,
Fc1ccc(-c2csc(N3CCOCC3)n2)cc1,?,18%,-1%,?,5%[46.1 µM],nt,nt,nt,
Cc1nn(-c2cccc(C(F)(F)F)c2)c(Cl)c1/C=N/Nc1cccc(C(=O)O)c1,i,-18%,-14%,?,?,nt,nt,nt,
CSc1nc(-c2ccc(C)cc2)nc(C(Cl)Cl)n1,nt,-4%,nt,?,?,-13%,13µM*,?,
CC(C)CNC(=O)CSc1nnc(-c2cccc(S(=O)(=O)N3CCCCC3)c2)o1,?,8%,?,-5%[46.1 µM],-7%,-9%,-22%,-7,
CCC1C(=O)NCCN1Cc1ccc2c(c1)CN(Cc1cc(OC)ccc1OC)CCO2 (configuration not stated),0%,-14%,19%,nt,nt,nt,nt,nt,
CC1CCCC(C)N1C(=O)c1ccccc1Nc1ccc(SC(F)F)cc1 (configuration not stated),nt,-27%,nt,12µM*,?,nt,nt,nt,
CNC1=C(N(C(C)=O)c2ccc(Br)cc2)C(=O)c2ccccc2C1=O,?,8.9µM*,5.6µM*,2.3µM*,5.6µM*,?,?,?,
CC(C)=CCc1c(-c2ccc(O)cc2O)oc2c3c(cc(O)c2c1=O)OC(C)(C)C=C3,1%,?,-12%,nt,nt,nt,nt,nt,
O=C(CCNS(=O)(=O)c1cccs1)N1CCN(c2cccc(C(F)(F)F)c2)CC1,-29%,?,-15%,-22%,?,nt,nt,nt,
Cc1ccc(Cl)cc1N(CC(=O)N1CCCCCC1)S(C)(=O)=O,-15%,-7%,-12%,7%,9%,6%,8%,-6,
O=C(N/N=C/c1ccc2cccc(OCc3ccccc3)c2n1)c1ccc(Br)cc1,-15%,?,?,16µM*,?,nt,nt,nt,
CC(C)(C)n1ncc2c(=O)n(Cc3cccc(Cl)c3)cnc21,nt,-29%,nt,nt,nt,nt,nt,nt,
